Screens deposited in PubChem BioAssay by National Center for Advancing Translational Sciences (NCATS).
KCNH2 WT inh – blocks the wildtype human KCNH2 potassium channel; hit rate 0.37% among 340,000; AID 720551; activity change, % at 1.84 µM; Q12809; U2OS, BacMam KCNH2, thallium flux FluxOr; stronger effect = lower value;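 active means maximum activity change below -70%; inconclusive means maximum activity change between -70% and -50%; inactive means maximum activity change above -50%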
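U2OS cells were transduced with wild-type KCNH2 virus (2.03 x 10^8 / mL) for 4 h at room temperature, then cultured overnight at 37 C. Thallium flux was read with FluxOr dye. Rate constants were normalized to DMSO controls.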
CtBP-E1A inh – blocks the CtBP interaction with E1A; AlphaScreen GST-E1A/His-CtBP binding, 1536-well; stronger effect = lower value; activity change, % (test concentration not listed); hit rate 0.49% among 340,000; AID 651724
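Homogeneous bead-based format: GST-tagged E1A captured on glutathione donor beads, His-tagged CtBP on nickel acceptor beads; compounds precede bead addition by 2 h at 37 °C.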
KDM4E inh – JMJD2E (human) inhibition; hit rate 1.6% among 230,000; Potency, µM (highest dose often 57.1 µM), inactives show top-dose activity change, negative = inhibition, hits mostly inhibitors; JMJD2E catalytic domain, FDH-coupled NADH fluorescence (FDH is formaldehyde dehydrogenase); AID 2147; active means well fitted inhibition curve with a large enough effect, not every such curve was filed as active; inconclusive means small, poorly fitted or top-dose-only effect, or another doubt; inactive means no such curve, though single readings can be large or run the other way;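 further: potency means the concentration at half of the fitted maximal effect; 0% = wells with enzyme and -100% = buffer wells without enzyme; nearly all actives have a fitted effect of over 50% in size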
Six1-Eya2 inh – Six1/Eya2 interaction inhibition; activity change, % (no concentration beside the values); Q15475+O00167; hit rate 0.56% among 360,000; AlphaScreen GST-Six1/His-Eya2 binding, biochemical; stronger effect = lower value
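Six1/Eya2 binding was read as AlphaScreen signal after compounds were pinned into GST-Six1 plus His-tagged Eya2 (5X stock 250/500 nM) in pH 8.0 Tris/NaCl/TCEP buffer, beads added, then incubated 1 h, 37 C, dark.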
KCNH2 3.1 inh – KCNH2 3.1 (human) potassium channel inhibition. U2OS KCNH2 3.1, thallium flux FluxOr; stronger effect = lower value. activity change, % (tested at about 1.8 µM). hit rate 0.95% among 340,000. AID 720553;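 active means maximum activity change below -70%; inconclusive means maximum activity change from -70% to -50%; inactive means maximum activity change above -50%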;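 further: thallium influx rate constant from kinetic fluorescence after stimulation buffer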
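FluxOr-based Tl+ influx in U2OS cells transduced with KCNH2 3.1 virus; rate constants normalized to DMSO controls.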
* hit, by the source's call; ! = not confirmed by another sample. This is a sample that favours compounds with a hit; in the whole collection about 2% have one here. Unless noted, no stated cut-off is given here; in the data, active means activity change below about -65%; inconclusive means mostly about -30% to -63%; inactive means weaker than that. Unless noted, on the % scale 0 is the no-effect control and ±100 the full control effect.

Results for CC1=NN(c2ccc(Cl)c(C(=O)O)c2)C(=O)C1 ?
KCNH2 WT inh: -19.2; CtBP-E1A inh: 12.5; KDM4E inh: inconclusive; Six1-Eya2 inh: -8.8

What do the screens show for `CCCCn1c(SCC(=O)N2CCCc3ccccc32)nc2c1c(=O)n(C)c(=O)n2C`?
KCNH2 WT inh: -16.5; CtBP-E1A inh: 10.5; KDM4E inh: 1.5%; Six1-Eya2 inh: 4.6; KCNH2 3.1 inh: 25.6

How did Cc1cc(NCc2ccccc2)n2ncc(-c3ccccc3)c2n1 do in these assays?
KCNH2 WT inh: -0.9; CtBP-E1A inh: 46.1; Six1-Eya2 inh: 19.9; KCNH2 3.1 inh: 16.7

How did N#CC1(NC(=O)COC(=O)c2nccnc2N)CCCCC1 do in these assays?
KCNH2 WT inh: -202.1*; CtBP-E1A inh: -1.3; Six1-Eya2 inh: -4.7; KCNH2 3.1 inh: 4.2

How did COc1ccc(C(=O)NNC(=O)Cn2nnc(-c3ccc(OC)c(OC)c3)n2)cc1 do in these assays?
KDM4E inh: -11.9%; Six1-Eya2 inh: 4.4; KCNH2 3.1 inh: 4.3

Results for CC1CCCC(C)N1CCCNC(=O)C1CCCN(c2ncnc3c2nc2n3CCCCC2)C1 (stereo not given) ?
KCNH2 WT inh: 6.8; CtBP-E1A inh: -16.3; Six1-Eya2 inh: 4.7; KCNH2 3.1 inh: 12.3

What do the screens show for `O=C(COC(=O)c1ccccc1Oc1ccccc1)NC1CC1`?
KCNH2 WT inh: 1.1; CtBP-E1A inh: -5.0; KDM4E inh: inconclusive; Six1-Eya2 inh: 1.3; KCNH2 3.1 inh: -8.0

What do the screens show for `Cc1ccc(C)c(N2CC(C(=O)OCC(=O)Nc3cc(C)on3)CC2=O)c1` (stereo not given)?
KCNH2 WT inh: 1.3; CtBP-E1A inh: 5.3; Six1-Eya2 inh: 3.8; KCNH2 3.1 inh: 17.5

What do the screens show for `Nc1nc(N2CCN(C(=O)c3ccco3)CC2)nc2ccc(Br)cc12`?
KDM4E inh: inconclusive; Six1-Eya2 inh: -6.4; KCNH2 3.1 inh: -89.0*

How did Cc1c(CC(=O)O)c(=O)oc2c(C)c(OCc3ccccc3Br)ccc12 do in these assays?
KCNH2 WT inh: -22.3; CtBP-E1A inh: 0.4; Six1-Eya2 inh: 0.9; KCNH2 3.1 inh: 16.4

What do the screens show for `Cc1cc(C)c(CN2CCCC(CNC(=O)c3ccc(F)cc3)C2)c(-n2cccn2)c1` (stereo not given)?
KCNH2 WT inh: -85.2*; CtBP-E1A inh: -1.8; KDM4E inh: 9.3%; Six1-Eya2 inh: 5.9; KCNH2 3.1 inh: -111.5*

Results for Cc1ccc(S(=O)(=O)N(C)c2ccc(OCC(=O)OCc3nnc(-c4ccccc4)o3)cc2)cc1 ?
KCNH2 WT inh: 68.5; Six1-Eya2 inh: 34.8; KCNH2 3.1 inh: -88.4*

Results for Cc1cccc(-c2nc(CN3CCCC(C(=O)NC4CCC(C)CC4)C3)c(C)o2)c1 (stereo not given) ?
KCNH2 WT inh: 10.5; CtBP-E1A inh: 1.0; KDM4E inh: -4.2%; Six1-Eya2 inh: -0.3; KCNH2 3.1 inh: -26.0

How did N#CC(C#N)=C1C=CC=CN1/C(=C\c1ccco1)C(=O)c1ccc(-c2ccccc2)cc1 do in these assays?
KCNH2 WT inh: -7.7; CtBP-E1A inh: 12.4; KDM4E inh: -7.6%; Six1-Eya2 inh: -21.2; KCNH2 3.1 inh: -84.6*

Results for CC1CCN(C(=O)C(=O)c2cn(CC(=O)N3CCCC3)c3ccccc23)CC1 ?
KCNH2 WT inh: -1.0; CtBP-E1A inh: 8.0; Six1-Eya2 inh: 5.5; KCNH2 3.1 inh: 6.3

Results for COC(=O)[C@@H]1[C@@H]2C[C@H]3c4[nH]c5cc(OC)ccc5c4CCN3C[C@@H]2C[C@H](OC(=O)c2cc(OC)c(OC)c(OC)c2)[C@H]1OC ?
KDM4E inh: 10µM*

Results for N#Cc1ccc(CN2CCN(CC(=O)NCCc3ccc(Cl)cc3Cl)CC2)cc1 ?
KCNH2 WT inh: -78.6*; CtBP-E1A inh: 23.6; Six1-Eya2 inh: 5.3; KCNH2 3.1 inh: -80.2*

How did CNc1nc(-c2ccccn2)nnc1-c1ccccc1 do in these assays?
KCNH2 WT inh: -2.7; CtBP-E1A inh: -94.8*; KDM4E inh: inconclusive; Six1-Eya2 inh: -92.7*; KCNH2 3.1 inh: 10.1

Results for Cc1ccc(N(C(C)C(=O)Nc2cc(Cl)ccc2Oc2ccccc2)S(C)(=O)=O)cc1 (stereo not given) ?
KCNH2 WT inh: 5.0; CtBP-E1A inh: 8.4; KDM4E inh: 2.1%; Six1-Eya2 inh: -3.3; KCNH2 3.1 inh: -72.1*

Results for COc1cccc(/C=C2\Oc3cc(OCC(=O)N4CCCC4)ccc3C2=O)c1OC ?
KCNH2 WT inh: -15.9; Six1-Eya2 inh: 1.8; KCNH2 3.1 inh: -0.9

How did Cc1cc(C(=O)COC(=O)CC2Sc3ccccc3NC2=O)c(C)n1-c1ccc(Br)cc1 (stereo not given) do in these assays?
KCNH2 WT inh: -6.4; CtBP-E1A inh: -16.5; KDM4E inh: 2.7%; Six1-Eya2 inh: -17.5; KCNH2 3.1 inh: -18.4

How did CC(C)c1nc(SCC(=O)Nc2ccc(C(=O)O)cc2)c2c3c(sc2n1)CCCC3 do in these assays?
KCNH2 WT inh: 5.0; CtBP-E1A inh: -15.9; Six1-Eya2 inh: -82.6*; KCNH2 3.1 inh: 5.3

How did CCCCC1=CC2=CC(=O)C(C)(OC(=O)CC)C(=O)C2=CN1CCCCO (stereo not given) do in these assays?
KCNH2 WT inh: -1.6; CtBP-E1A inh: -5.4; KDM4E inh: 12.6µM*!; Six1-Eya2 inh: 2.7; KCNH2 3.1 inh: 13.0

How did COc1ccc(C(CCNCc2ccc(N(C)C)cc2)C(C)C)cc1 (stereo not given) do in these assays?
KCNH2 WT inh: 13.7; KDM4E inh: -19.9%; Six1-Eya2 inh: -66.6*; KCNH2 3.1 inh: -10.6

Results for Cc1onc(-c2ccccc2)c1C(=O)NC(=S)NNC(=O)c1ccccc1O ?
KCNH2 WT inh: 2.2; CtBP-E1A inh: 7.3; KDM4E inh: 17.8µM*; Six1-Eya2 inh: -85.2*; KCNH2 3.1 inh: 1.2

Results for CCn1c(C)[n+](CCOC(C)=O)c2cc(Cl)c(Cl)cc21 ?
KCNH2 WT inh: -3.5; CtBP-E1A inh: -1.6; KDM4E inh: 15.8µM*; Six1-Eya2 inh: 5.4; KCNH2 3.1 inh: 8.1

Results for N#Cc1ccc(OCC(O)CN2CCC(C(O)(c3ccccc3)c3ccccc3)CC2)cc1 (stereo not given) ?
KCNH2 WT inh: -143.8*; CtBP-E1A inh: -13.4; Six1-Eya2 inh: -3.9; KCNH2 3.1 inh: -119.7*

How did O=c1c2ccccc2[nH]c(=S)n1CCCN1CCC(Cc2ccccc2)CC1 do in these assays?
KCNH2 WT inh: -14.0; Six1-Eya2 inh: -12.5; KCNH2 3.1 inh: -76.3*

Results for Cc1ccc(C(=O)NCCN2C3=NC[C@H](C(C)C)N3C[C@H]2Cc2ccc(O)cc2)cc1Br ?
KCNH2 WT inh: 9.4; CtBP-E1A inh: -18.7; KDM4E inh: -8.1%; Six1-Eya2 inh: -13.7; KCNH2 3.1 inh: -7.6

Results for COc1ccc2[nH]c(S(=O)Cc3ncc(C)c(OC)c3C)nc2c1 (stereo not given) ?
KCNH2 WT inh: -9.5; CtBP-E1A inh: -9.0; Six1-Eya2 inh: -6.0; KCNH2 3.1 inh: 7.2
